Where a chain is given by its changes, count along the chain named.
Key:
Assay in all cases: yeast three-hybrid, YBZ-1, SC-Leu-His + 0.5 mM 3-AT, 4 days
Details in all cases: tags: N-Gal4 AD-HA kept; label: inside an RPR1-promoter hybrid RNA with tandem MS2 sites; ssRNA
[1] = target: PUM1 PUF domain R4-PWT (Homo sapiens, UniProt Q14671 828-1176, N971P;H972W;Q975T)
How it was run: (§1)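 Each repeat of the Pumilio-1 PUF domain was randomized at its three base-contacting residues, and these libraries were co-expressed from a centromeric plasmid with matching RNA elements in strain YBZ-1. After four days on SC-Leu (input) or SC-Leu-His + 0.5 mM 3-AT (selection), the repeat regions were PCR-amplified and Illumina-sequenced. The interaction score compares variant frequency between input and selection as a log change, computed in log2 with a pseudocount of 1 for absent variants.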

[2] = target: PUM1 PUF domain R3-TFL (Homo sapiens, UniProt Q14671 828-1176, C935T;R936F;Q939L)
How it was run: as §1

[3] = target: PUM1 PUF domain R3-PWV (Homo sapiens, UniProt Q14671 828-1176, C935P;R936W;Q939V)
How it was run: as §1

[4] = target: PUM1 PUF domain R3-SNP (Homo sapiens, UniProt Q14671 828-1176, C935S;R936N;Q939P)
How it was run: as §1

[5] = target: PUM1 PUF domain R5-SRI (Homo sapiens, UniProt Q14671 828-1176, C1007S;Q1011I)
How it was run: as §1

[6] = target: T1, PUM1 PUF domain R6-SFA (Homo sapiens, UniProt Q14671 828-1176, N1043S;Y1044F;Q1047A)
T1 sequence: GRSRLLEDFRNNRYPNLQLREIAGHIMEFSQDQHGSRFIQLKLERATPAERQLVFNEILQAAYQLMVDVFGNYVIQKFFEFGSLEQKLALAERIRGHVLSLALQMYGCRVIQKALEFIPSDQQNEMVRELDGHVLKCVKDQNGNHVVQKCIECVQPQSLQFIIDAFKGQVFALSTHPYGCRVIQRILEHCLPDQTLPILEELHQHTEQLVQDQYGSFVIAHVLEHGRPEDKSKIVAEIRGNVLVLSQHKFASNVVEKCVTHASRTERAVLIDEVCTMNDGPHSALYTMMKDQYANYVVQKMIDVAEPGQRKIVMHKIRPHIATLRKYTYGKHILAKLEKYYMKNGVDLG
How it was run: as §1

[7] = target: PUM1 PUF domain R3-ARL (Homo sapiens, UniProt Q14671 828-1176, C935A;Q939L)
How it was run: as §1

[8] = target: PUM1 PUF domain R8-CHR (Homo sapiens, UniProt Q14671 828-1176, N1122C;Y1123H;Q1126R)
How it was run: as §1

[9] = target: T2, PUM1 PUF domain R6-IFL (Homo sapiens, UniProt Q14671 828-1176, N1043I;Y1044F;Q1047L)
T2 sequence: T1 sequence with S216I, A220L
How it was run: as §1

[10] = target: PUM1 PUF domain R1-KER (Homo sapiens, UniProt Q14671 828-1176, S863K;R864E;Q867R)
How it was run: as §1

[11] = target: PUM1 PUF domain R1-RKS (Homo sapiens, UniProt Q14671 828-1176, S863R;R864K;Q867S)
How it was run: as §1

[12] = target: PUM1 PUF domain R7-IMR (Homo sapiens, UniProt Q14671 828-1176, S1079I;N1080M;E1083R)
How it was run: as §1

[13] = target: PUM1 PUF domain R7-RRY (Homo sapiens, UniProt Q14671 828-1176, S1079R;N1080R;E1083Y)
How it was run: as §1

[14] = target: PUM1 PUF domain R3-GNE (Homo sapiens, UniProt Q14671 828-1176, C935G;R936N;Q939E)
How it was run: as §1

[15] = target: PUM1 PUF domain R3-IYS (Homo sapiens, UniProt Q14671 828-1176, C935I;R936Y;Q939S)
How it was run: as §1

[16] = target: PUM1 PUF domain R8-KKF (Homo sapiens, UniProt Q14671 828-1176, N1122K;Y1123K;Q1126F)
How it was run: as §1

[17] = target: PUM1 PUF domain R5-FRQ (Homo sapiens, UniProt Q14671 828-1176, C1007F)
How it was run: as §1

[18] = target: PUM1 PUF domain R5-GWW (Homo sapiens, UniProt Q14671 828-1176, C1007G;R1008W;Q1011W)
How it was run: as §1

[19] = target: PUM1 PUF domain R1-RQN (Homo sapiens, UniProt Q14671 828-1176, S863R;R864Q;Q867N)
How it was run: as §1

## GGCUAGAACUAGUGGAUCCCCCGGCGCCCGGCGGCUCGAGCCCGGGUAAGUGUACAUAGUCUGCAUGCCGCCGGGCGCCAUGCCUGCAGGUCGACUCUAGAAAACAUG
[1]
  binding signal: 5.24 log2 enrichment (interaction score)

## GGCUAGAACUAGUGGAUCCCCCGGCGCCCGGCGGCUCGAGCCCGGGUAAGUGUAAAUAGUCUGCAUGCCGCCGGGCGCCAUGCCUGCAGGUCGACUCUAGAAAACAUG
[2]
  binding signal: 2.81 log2 enrichment (interaction score)
[3]
  binding signal: 3.63 log2 enrichment (interaction score)
[4]
  binding signal: 2.72 log2 enrichment (interaction score)
[5]
  binding signal: 2.73 log2 enrichment (interaction score)
[6]
  binding signal: 3.38 log2 enrichment (interaction score)
[7]
  binding signal: 3.6 log2 enrichment (interaction score)
[8]
  binding signal: 2.18 log2 enrichment (interaction score)

## GGCUAGAACUAGUGGAUCCCCCGGCGCCCGGCGGCUCGAGCCCGGGUAAGUGAAAAUAGUCUGCAUGCCGCCGGGCGCCAUGCCUGCAGGUCGACUCUAGAAAACAUG
[9]
  binding signal: 7.28 log2 enrichment (interaction score)

## GGCUAGAACUAGUGGAUCCCCCGGCGCCCGGCGGCUCGAGCCCGGGUAAGUGUAAAUUGUCUGCAUGCCGCCGGGCGCCAUGCCUGCAGGUCGACUCUAGAAAACAUG
[10]
  binding signal: 3.72 log2 enrichment (interaction score)
[11]
  binding signal: 4.69 log2 enrichment (interaction score)

## GGCUAGAACUAGUGGAUCCCCCGGCGCCCGGCGGCUCGAGCCCGGGUAAGUUUAAAUAGUCUGCAUGCCGCCGGGCGCCAUGCCUGCAGGUCGACUCUAGAAAACAUG
[12]
  binding signal: 2.21 log2 enrichment (interaction score)
[13]
  binding signal: 3.87 log2 enrichment (interaction score)

## GGCUAGAACUAGUGGAUCCCCCGGCGCCCGGCGGCUCGAGCCCGGGUAAGUCUAAAUAGUCUGCAUGCCGCCGGGCGCCAUGCCUGCAGGUCGACUCUAGAAAACAUG
[13]
  binding signal: 3.51 log2 enrichment (interaction score)

## GGCUAGAACUAGUGGAUCCCCCGGCGCCCGGCGGCUCGAGCCCGGGUAAGUGUAAGUAGUCUGCAUGCCGCCGGGCGCCAUGCCUGCAGGUCGACUCUAGAAAACAUG
[14]
  binding signal: 2.22 log2 enrichment (interaction score)
[15]
  binding signal: 4.72 log2 enrichment (interaction score)

## GGCUAGAACUAGUGGAUCCCCCGGCGCCCGGCGGCUCGAGCCCGGGUAAGCGUAAAUAGUCUGCAUGCCGCCGGGCGCCAUGCCUGCAGGUCGACUCUAGAAAACAUG
[16]
  binding signal: 3 log2 enrichment (interaction score)
[8]
  binding signal: 4.19 log2 enrichment (interaction score)

## GGCUAGAACUAGUGGAUCCCCCGGCGCCCGGCGGCUCGAGCCCGGGUAAGUGUCAAUAGUCUGCAUGCCGCCGGGCGCCAUGCCUGCAGGUCGACUCUAGAAAACAUG
[17]
  binding signal: 2.71 log2 enrichment (interaction score)

## GGCUAGAACUAGUGGAUCCCCCGGCGCCCGGCGGCUCGAGCCCGGGUAAGUGUUAAUAGUCUGCAUGCCGCCGGGCGCCAUGCCUGCAGGUCGACUCUAGAAAACAUG
[18]
  binding signal: 6.66 log2 enrichment (interaction score)

## GGCUAGAACUAGUGGAUCCCCCGGCGCCCGGCGGCUCGAGCCCGGGUAAGUGUAAUUAGUCUGCAUGCCGCCGGGCGCCAUGCCUGCAGGUCGACUCUAGAAAACAUG
[7]
  binding signal: 1.22 log2 enrichment (interaction score)

## GGCUAGAACUAGUGGAUCCCCCGGCGCCCGGCGGCUCGAGCCCGGGUAAGUGUAAAUCGUCUGCAUGCCGCCGGGCGCCAUGCCUGCAGGUCGACUCUAGAAAACAUG
[19]
  binding signal: 4.56 log2 enrichment (interaction score)

Reference: paper PMC8384837, “Expanding the binding specificity for RNA recognition by a PUF domain”
